From PubChem
The list is not random: actives were taken first. Their share in the collection is about 3.6%.
TDP43 rescue: rescues yeast growth from TDP-43 toxicity; TDP-43 expressing yeast growth rescue, BacTiter-Glo, 24 h; Potency, µM (highest dose often 46.1 µM), for inactives: top-dose growth rescue (activation), hits mostly activators; hit rate 1.8% among 410,000; note: % of control where 0% means no effect; nearly all actives have a fitted effect of over 50% in size
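Galactose-induced TDP-43 yeast, OD600=0.02, compound pinned; 24 hr, 30 deg C; BacTiter-Glo luminescence for growth. Inhibitors of TDP-43 toxicity read as activators.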
Abeta yeast res: restores growth of yeast expressing A-beta42 peptide. yeast expressing A-beta42, growth rescue, OD600, 48 h; response scale: 0% DMSO, 100% iron-clioquinol control. Potency, µM (top dose mostly 46.1 µM), actives largely listed as activators. hit rate 0.063% among 410,000. AID 1347071; note: nearly all actives have a fitted effect of over 55% in size
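Yeast growth medium received pinned compounds, then yeast cells expressing toxic A-beta were added; plates incubated at 30 C for 48 hr. Growth read as absorbance at 600 nm, normalized to DMSO and equimolar FeCl3 plus clioquinol controls.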
ClpP mod: qHTS Assay for Activators of ClpP; hit rate 1.9% among 340,000; ATP-dependent Clp protease proteolytic subunit (Bacillus subtilis (strain 168)), P80244; Potency, µM (titrated, usually from 57.5 µM), for the others: at the top dose activity change, negative = active; purified B. subtilis ClpP, FRET peptide cleavage, 20 min; active = well fitted falling curve with a large enough effect; inconclusive = small, poorly fitted or top-dose-only effect; inactive = no such curve, though single readings can be large or run the other way; note: the source files actives as falling curves though it sought activators and does not explain the sign; nearly all actives have a fitted effect of over 65% in size
Target sequence (P80244 whole entry, looked up): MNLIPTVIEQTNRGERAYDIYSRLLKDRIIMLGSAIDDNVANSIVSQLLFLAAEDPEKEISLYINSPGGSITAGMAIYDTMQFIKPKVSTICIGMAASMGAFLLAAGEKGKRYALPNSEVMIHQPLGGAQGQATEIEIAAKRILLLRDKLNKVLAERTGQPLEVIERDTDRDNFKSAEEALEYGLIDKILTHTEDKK
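Purified B. subtilis ClpP, 10 microg/mL final in Tris/HCl pH8 with KCl, BSA, glycerol and Tween-20, cleaved an Abz/nitrotyrosine-quenched decapeptide. Fluorescence (ex 320, em 430) was read at 0 and 20 min at room temperature. Delta was normalized to 5.8 microM ADEP and DMSO/no-enzyme controls.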
aSyn rescue: inhibitors of alpha-synuclein toxicity in yeast; AID 652106; Potency, µM (titrated, usually from 46.1 µM), for inactives: top-dose growth rescue (activation), most hits filed as activators; hit rate 0.14% among 370,000; Yeast expressing alpha-synuclein, growth rescue, BacTiter-Glo, 24 h; note: % of control where 0% means no effect; nearly all actives have a fitted effect of over 65% in size
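Galactose-induced alpha-syn yeast (OD600=0.02, raffinose-pregrown) + pinned cpd, 24 hr, 30 deg C; growth by BacTiter-Glo luminescence. Growth restoration scores as activation.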
FUS suppressor: rescues growth of FUS-expressing yeast; S. cerevisiae FUS-expressing, growth rescue, OD600, 24 h; Potency, µM (top dose mostly 76.6 µM), usual class: activators; hit rate 0.24% among 390,000; AID 1347120;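 note: plate controls were DMSO vehicle for no effect and reference control for full effect; nearly all actives have a fitted effect of over 55% in size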
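Toxicity suppression screen in FUS-yeast. Cells induced with 2% galactose, starting OD 0.005, treated 24hr at 30C with compounds at multiple final concentrations; growth by OD600.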
Mm-Cpn inhibitor: inhibitors of Methanococcus maripaludis chaperonin TRiC (MmCpn); purified Mm-Cpn ATPase, ADP Transcreener TR-FRET; Potency, µM (doses to about 76.9 µM), for the others: at the highest dose activity, negative = inhibition, actives largely listed as inhibitors; hit rate 0.031% among 330,000; note: % is set by controls: 0 for no effect and ±100 for the full control effect; nearly all actives have a fitted effect of over 80% in size
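Quantitative HTS used 25 nM Mm-CPN and 10 uM ATP in magnesium/KCl Tris buffer, pH 7.4, with 1 mM DTT. Hydrolysis ran 30 min at 37°C; ADP was read by HTRF.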
* = called active by the depositor; i = inactive; ? = inconclusive; nt = no result given; [ ] = remark or other dose. Unless noted, calls come from the whole dose curve; as a rule, active = well fitted curve in the direction sought with a large enough effect; inconclusive = small, poorly fitted or top-dose-only effect, or another doubt; inactive = no such curve, though single readings can be large; an effect the other way counts as inactive or inconclusive. Potency is the fitted concentration of half-maximal effect.

SMILES	TDP43 rescue	Abeta yeast res	ClpP mod	aSyn rescue	FUS suppressor	Mm-Cpn inhibitor
CCCCn1cc2c(c1-c1ccc(Br)cc1)c(=O)n(C)c(=O)n2C	-7%	i	4%	nt	i	nt
CCC(CC)C(=O)Nc1cc([N+](=O)[O-])ccc1Cl	?	i	0%	3%	nt	3%
N/C(=N/OC(=O)c1cccc([N+](=O)[O-])c1)c1cccc([N+](=O)[O-])c1	3%	i	2%	-9%	i	2%
Cc1ccc(N=Nc2[nH]c3ccccc3c2O)cc1	?	i	25µM*	0%	i	1%
O=C(Nc1ccccc1)N1N=C(c2cccs2)CC1c1cccs1 (stereo not given)	-2%	i	32µM*	?	nt	-2%
O=C(Nc1ccc(N2CCOCC2)cc1)c1cc2c(s1)CCCCC2	-14%[0.397 µM]	i	nt	-3%	i	1%
CCOC(=O)CNc1c(-c2ccc(OC)cc2)nc2ccc(Cl)cn12	-9%	i	-9%	0%	i	-2%
CC(=O)N1CCCN(C(=O)CCn2nnc3ccccc32)CC1	nt	nt	nt	nt	i	nt
C[N+]1(CC(=O)c2cccc([N+](=O)[O-])c2)CCOCC1	nt	nt	0%	nt	nt	nt
Cc1ccc(S(=O)(=O)N2[C@@H](c3ccc(F)cc3)C(C(=O)O)=CC[C@H]2c2cccc(C)c2)cc1	32µM*	i	-2%	2%	i	2%
Cc1cccc(-c2noc(-c3cc4ccccc4oc3=O)n2)c1	-7%	i	8.9µM*	-7%	i	?
NCCCNC(=O)c1cc2ccccc2[nH]1	-4%	i	25µM*	2%	i	-4%
COCCN(CCOC)c1ncnc2c1c(-c1ccccc1)cn2-c1ccc(C)c(Cl)c1	25µM*	i	28µM*	nt	i	nt
CCOC(=O)Cn1c(CN(Cc2ccccc2)Cc2ccccc2)nc2c1c(=O)n(C)c(=O)n2C	22µM*	i	1%	1%	?	1%
CCOC(=O)c1c(C)nc(C(Cl)(Cl)Cl)nc1N	11µM*	i	-1%	0%	i	1%
CCCCOc1cccc(C(=O)NNC(=S)NC2CCCCC2)c1	18%	i	25µM*	-1%	i	-1%
COc1ccc(NC(=O)CCc2nc3cccnc3n2Cc2cccs2)c(OC)c1	24%	i	-17%	nt	i	nt
Cc1cc(SCC(=O)N2CCCC2=O)nc2c(C)cccc12	4%	i	1%	1%	i	-3%
Cc1cc(C2C(C#N)=C(N)Oc3n[nH]c(C)c32)c(C)s1 (stereo not given)	-4%	i	18µM*	-7%	i	2%
Cc1ccc(C(=O)c2cn(Cc3ccccc3)c3nc(C)ccc3c2=O)cc1	11µM*	i	7%	nt	i	nt
CCC(=O)Nc1cc(C(=O)OC(C(=O)c2ccc(C)c(C)c2)c2ccccc2)ccc1C (stereo not given)	0%	i	-3%	-1%	10µM*	2%
Nc1c2c(nc3sc4c(c13)CCCC4)-c1ccccc1CC2	2.5µM*	i	-2%	-7%	i	-9%
CC(=O)Nc1cccc(OCC(=O)NS(=O)(=O)c2ccc(Cl)cc2)c1	3%	i	32µM*	-9%	i	0%
O=C(O)c1ccc(CSc2nnc(-c3ccccc3)n2-c2ccccc2)cc1	0%	i	nt	16%	i	0%
COc1ccc(-c2c[n+]3c4n2CCCCC4=C(c2ccc(Br)cc2)C3)cc1	-26%	i	22µM*	-4%	?	-2%
N=C1CCCN1CC(=O)c1ccc(Cl)cc1	-7%	i	2%	-4%	i	3%
CCC(C)[C@H]1COCCS(=O)(=O)N1Cc1ccc(Br)cc1 (stereo not given in full)	35µM*	i	1%	11%	i	1%
O=C(NC1CCCC1)c1c[nH]c2ccc(S(=O)(=O)Nc3cccc(C(F)(F)F)c3)cc2c1=O	-1%	i	-21%	nt	i	nt
CCCCN(CC)C(=O)c1cc2c(=O)n3cccc(C)c3nc2n1C	?	i	5%	nt	i	nt
Cc1ccccc1NC(=O)c1c(NC(=O)c2ccco2)sc2c1CCC(C(C)(C)C)C2 (stereo not given)	1%	i	-5%	nt	i	nt
